# From PubChem BioAssay AID720579 (National Center for Advancing Translational Sciences (NCATS), 2013)
# Hit rate of the full screen: of about 310,000 compounds, about 1,900 (0.61%) were called active. Roughly 8% stayed inconclusive and do not appear here. Calls follow the shape of the full dose curve; tested in A549 cells. The list comes from a sample in which actives are over-represented; it also holds similar structures and randomly drawn compounds. A call without a number means that no potency is given here.
# Assay: qHTS for Stage-Specific Inhibitors of Vaccinia Orthopoxvirus: mCherry Reporter Primary qHTS; also: nearly all actives have a fitted effect of over 35% in size
# Conditions: Vaccinia virus mCherry reporter infection, fluorescence; series mostly up to 36.5 µM
# Potency is read from the fitted curve at half-maximal effect.
SMILES,Potency,outcome
Cc1cc(C)c2c(=O)n3c(nc2c1)C(CC(C)C)NC(=O)c1cc2ccccc2cc1-3 (centres undefined),10 µM (active),–
C#CCSc1nnc(-c2sc3ccccc3c2Cl)o1,11.2 µM (active),–
CC(=O)c1ccc(Nc2nc(C(N)c3ccccc3Cl)cs2)cc1 (centres undefined),inactive,–
CC1Cc2ccccc2N1S(=O)(=O)c1c(N)n(C)c(=O)n(C)c1=O (centres undefined),inactive,–
CCN(CC)S(=O)(=O)c1ccc(N2CCCC2)c(NC(=O)c2ccc([N+](=O)[O-])o2)c1,14.1 µM (active),–
Cc1ccccc1-c1nc(NC(C)C)nc2cc(-c3ccccc3)sc12,inactive,–
S=C(NCc1cccnc1)Nc1ccc(Cl)cc1Cl,inactive,–
CC(C)NC(=O)C1(C)CCCCCN1C(=O)c1ccc(-c2ccccc2)cc1 (centres undefined),inactive,–
COc1ccccc1CNc1nc(Nc2ccccc2Cl)c2sccc2n1,inactive,–
COC(=O)CC1C(C)(C)C(OC(C)=O)C2CC3=C4CC(=O)OC(c5ccoc5)[C@]4(C)CCC3[C@@]1(C)C2=O (some centres undefined),inactive,–
CC(C)=C(NC(=O)c1ccccc1)C(=O)N/N=C(\C)c1ccccc1O,inactive,–
COc1ccccc1/C=N\Nc1cc(C)nc(-n2nc(C)cc2C)n1,5.62 µM (active),–
COc1ccc(NC(=O)c2sc(=O)n(Cc3ccc(S(=O)(=O)N(C)C)cc3)c2C)cc1,inactive,–
OCCC#Cc1ccc(N2C(c3ccsc3)=Cc3ccc(F)cc3C2c2c[nH]c3ccccc23)cc1 (centres undefined),inactive,–
CCc1nc2c(OCc3cccc(OC)c3)cccn2c1N(C)C(=O)C(C)C,inactive,–
CC(C)n1ncc2c(C(=O)N3CCN(Cc4cccs4)CC3)cc(C3CC3)nc21,inactive,–
COCc1cccc(-c2csc(C(O)c3ccc(F)cc3)n2)c1 (centres undefined),inactive,–
CCC1NC(=O)c2cccnc2-n2c1nc1ccc(C)cc1c2=O (centres undefined),inactive,–
COC1CC(OC2CC[C@@]3(C=O)C4CC[C@]5(C)C(C6=CC(=O)OC6)CC[C@@]5(O)C4CC[C@]3(O)C2)OC(C)C1O (some centres undefined),2.51 µM (active),–
CCNc1nc(NCC)nc(N/N=C/c2ccc(O)c(OC)c2)n1,inactive,–
CN(O)C(=S)c1ccccc1,14.1 µM (active),–
CCN(CC)S(=O)(=O)c1ccc(N2CCN(C)CC2)c(NC(=O)Nc2ccccc2F)c1,inactive,–
CN(C)C(=O)c1cccc(-c2cnc3c(NC=O)cc(-c4ccc(C(=O)N5CCOCC5)cc4)cn23)c1,inactive,–
O=C(CC(CC(=O)c1ccccc1)c1ccco1)c1ccccc1,inactive,–
CCCNC(=O)C1(C)CCN(Cc2ccc(Cl)c(Cl)c2)C1 (centres undefined),inactive,–

SMILES,Potency,outcome
COC(=O)Cc1ccc(Oc2ncc(C(F)(F)F)cc2Cl)cc1,inactive,–
C/C(=N\NC(=O)c1ccccc1C)c1ccc(N2CCOCC2)cc1,inactive,–
OC[C@@H]1CN(Cc2ccc(F)cc2)C[C@H](n2cnc3c(NC4CCCC4)ncnc32)O1,inactive,–
CC1=C(C(=O)Nc2ccccc2)SCCO1,inactive,–
Cc1cc2c(cc1C)N1C(=O)c3cc4ccccc4cc3NC(=O)C1C(=O)N2 (centres undefined),inactive,–
CCCNC(=O)C1(C)CCN1C(=O)Cc1ccc(-c2ccccc2)cc1 (centres undefined),inactive,–
OC[C@@H]1CN(Cc2ccncc2)C[C@H](n2cnc3c(N4CCN(c5ccccc5)CC4)ncnc32)O1,11.2 µM (active),–
CCCCCNC(=O)C(c1ccc(OC)cc1)n1c(=O)c(-c2ccccc2)nc2ccccc21 (centres undefined),inactive,–
O=C(CCCN1C(=O)/C(=C/c2cccs2)SC1=S)Nc1ccc(O)cc1,10 µM (active),–
O=C(OCC#CCSc1nnc(-c2ccncc2)o1)c1sc2ccccc2c1Cl,inactive,–
Cc1ccccc1NC(=O)Cc1nc(COC(=O)C(C)(C)Oc2ccc(Cl)cc2)cs1,inactive,–
CC(=O)c1cccc(-c2cnc3c(NC=O)cc(-c4ccccc4Oc4ccccc4)cn23)c1,inactive,–
O=C(Nc1ccc(NC(=O)c2ccccc2F)cc1)c1ccccc1F,inactive,–
CCc1c(-c2ccc(F)cc2)ncn1Cc1cccc(-c2ccccc2)c1,inactive,–
O=C(C(=O)N1CCC(c2ccccc2)CC1)c1ccccc1,inactive,–
O=C1N=C(N2CCCC2)S/C1=C\c1cccc(Br)c1,inactive,–
COc1cccc(-c2cc(NC(C)=O)c3ncc(-c4cccc(C(C)=O)c4)n3c2)c1,inactive,–
CCc1nc2ccc(C(=O)NCc3ccc(OC)cc3)cn2c1N(CC)Cc1cccc(Br)c1,inactive,–
COc1ccc2c(Cl)c(-c3nnco3)sc2c1,inactive,–
Cc1ccccc1NC(=O)Cc1nc(COC(=O)CNC(=O)c2ccc(Cl)cc2Cl)cs1,inactive,–
CCOc1ccc(C(=O)NC(C(=O)NCc2ccccn2)C(C)C)cc1 (centres undefined),inactive,–
C/C(=N\NC(=O)Cc1ccc(Br)cc1)c1cccnc1,inactive,–
CC(=O)N1CCc2c(sc(NC(=O)CCS(=O)(=O)c3ccc(C)cc3)c2C(N)=O)C1,inactive,–
CCCN(CCC)S(=O)(=O)c1cc2c(cc1Br)CCN2C(=O)CC,inactive,–
Fc1ccc(/C=N/Nc2nc(-c3cccnc3)nc3ccccc23)cc1,–,inactive [at 7.34 µM]

SMILES,Potency,outcome
COc1ccccc1Cc1c(-c2ccc(Cl)cc2)nc2ccc(Cl)cn12,inactive,–
CCOC(=O)[C@]12CCCC=C1N(CCC1=CCCCC1)C(=O)[C@H](CC(=O)NCCCOC)C2,inactive,–
COc1cc2nc(N3CCCN(C)CC3)nc(NC3CC3)c2cc1OC,inactive,–
Oc1ccccc1-c1cc(-c2ccc(Cl)cc2)n[nH]1,8.91 µM (active),–
O=C(Nc1cccc(NC(=O)c2ccc(Br)cc2)c1)c1ccccc1,inactive,–
CCC(c1nnnn1-c1ccc2c(c1)OCCO2)N1CCN(c2ccc(C(F)(F)F)cn2)CC1 (centres undefined),inactive,–
COc1ccc(C(C)(C)C)cc1NC(=O)CN(C)C1=NS(=O)(=O)c2ccccc21,inactive,–
c1ccc2sc(NN=C3CCCC3)nc2c1,inactive,–
Oc1ccc(N=Nc2nccs2)c(O)c1,3.98 µM (active),–
O=C(COc1ccccc1C(=O)Nc1ccccc1)Nc1cccc(F)c1,inactive,–
COc1cccc(CNc2nc(NCc3cccs3)nc3ccsc23)c1,inactive,–
Nc1nonc1-n1nnc(C(=O)N/N=C/c2cc(Br)ccc2O)c1CSC1=NCCS1,7.08 µM (active),–
CC1(c2cccc(Br)c2)NC(=O)N(CC(=O)NCCC2=CCCCC2)C1=O (centres undefined),inactive,–
Cc1cc2ccccn2c1C(=O)c1cccc(F)c1,inactive,–
CC(C)Oc1c(Br)cc(Br)cc1/C=N/NC(N)=S,3.98 µM (active),–
CC1(C(=O)Nc2cccc(Oc3ccccc3)c2)CCN1Cc1ccccc1Cl (centres undefined),inactive,–
COc1ccc(-c2cc(C(=O)Nc3ccccc3O)c3ccccc3n2)cc1,inactive,–
CCOC(=O)[C@]12CCCC=C1N(Cc1ccc(Cl)cc1Cl)C(=O)[C@H](CC(=O)N1CCCCC1)C2,inactive,–
N#Cc1cccc(NC(=O)c2cc(C3CCCCN3C(=O)CCc3ccccc3)on2)c1 (centres undefined),inactive,–
CCOC(=O)N/N=C/c1cccnc1,inactive,–
COc1cccc(/C(C)=N/Nc2ncc(Cl)cc2Cl)c1,inactive,–
CN1CCc2cc3c(cc2[C@H]1[C@@H]1OC(=O)c2c1ccc1c2OCO1)OCO3,inactive,–
COc1ccc(NS(=O)(=O)c2ccc(NC(=S)NC(=O)/C=C/c3ccc(C)cc3)cc2)nn1,inactive,–
CCCc1nc2c3ccccc3ccn2c1Cc1ccccc1C(F)(F)F,inactive,–
CN(Cc1ccccc1)C(=O)c1ccc(COc2ccccc2)cc1,inactive,–

SMILES,Potency,outcome
CC(=O)N1CCc2c(sc(NC(=O)CCS(=O)(=O)c3ccccc3)c2C#N)C1,12.6 µM (active),–
COc1ccc2c(c1O)-c1cccc3c1[C@@H](C2)N(C)CC3,inactive,–
c1ccc(C(=NNc2nc3ccccc3s2)c2ccccn2)cc1,7.08 µM (active),–
COc1cccc(-c2cnc3c(NC(C)=O)cc(-c4cccc(NC(C)=O)c4)cn23)c1,inactive,–
O=c1[nH]c(NCCO)nnc1Cc1ccc(Cl)cc1,inactive,–
COc1ccc(C(=O)Oc2cc(/C=N/NS(=O)(=O)c3ccc(C)cc3)ccc2OC)cc1,inactive,–
COc1cc(C=C(OC(C)=O)c2ccc3c(c2)OCO3)cc(OC)c1OC,inactive,–
CCc1oc(-c2ccc(OC)cc2)c(C(=O)OCCCCCO)c1C(C)OCCO (centres undefined),inactive,–
CC(NC(=O)CSc1nc2c(cc1C#N)CN(C)CC2)c1ccccc1 (centres undefined),10 µM (active),–
OC(c1ccccc1)c1nc(-c2cnc3ccccc3c2)cs1 (centres undefined),inactive,–
COc1ccc2[nH]c3c(C)c4cc[n+](C)cc4c(C)c3c2c1,11.2 µM (active),–
CCOC(=O)[C@]12CCCC=C1N(CCC1=CCCCC1)C(=O)[C@H](CC(=O)N1CCN(C(=O)c3ccco3)CC1)C2,inactive,–
COc1ccccc1Oc1nc(-c2cccnc2)nc2ccccc12,inactive,–
COC(=O)[C@]12CCCCC=C1N(Cc1ccco1)C(=O)[C@H](CC(=O)NCC1CCCCC1)C2,inactive,–
COC(=O)c1cc(-c2cccs2)nc2ccccc12,inactive,–
COc1ccc(C(=O)N2CCCCC2c2cc(C(=O)Nc3ccccc3)no2)cc1 (centres undefined),inactive,–
O=C(CCCN1C(=O)C(c2ccccc2)Oc2cccnc21)Nc1ccccc1Br (centres undefined),inactive,–
C=C1C([C@@]2(C)C(OC(C)=O)CC(=O)O[C@@](C)(COC(C)=O)C2CC(=O)OC)C(OC=O)C(OC(=O)C(O)C(C)CC)[C@]2(C)C(c3ccoc3)CC(=O)C12O (some centres undefined),2 µM (active),–
CCN(CC)S(=O)(=O)c1cc(C(=O)Nc2cc(S(=O)(=O)N3CCOCC3)ccc2N2CCCC2)ccc1F,inactive,–
CC1(C(=O)NS(=O)(=O)c2ccccc2)CCN1C(=O)C/C=C/c1ccccc1 (centres undefined),inactive,–
CCC(C)N1C(=O)S/C(=C/c2ccc(Sc3nc4ccccc4[nH]3)o2)C1=O (centres undefined),12.6 µM (active),–
COc1ccc(-c2cc(C(=O)N/N=C/c3cccnc3)c3ccccc3n2)c(OC)c1,inactive,–
O=C(Nc1ccccc1Cl)O/N=C(/c1ccccc1)c1ccccn1,inactive,–
CCOc1cc(/C=C2\SC(N3CCCC(C)C3)=NC2=O)ccc1O (centres undefined),11.2 µM (active),–
